A number with no mark means an inactive call. Inconclusive results are not listed. Activity calls are given as the source filed them. Unless noted, the call rests on the fitted dose curve.

Experimental findings from PubChem BioAssay (Tox21) are described below.

Assay [1] in a line: Nuclear factor erythroid 2-related factor 2/antioxidant responsive element (Nrf2/ARE) small molecule agonists: qHTS cell viability counter screen in human keratinocytes (AID 1919968; active means well fitted curve in the direction sought with a large enough effect in the repeat runs; an effect the other way counts as inactive or inconclusive; further: nearly all actives have a fitted effect of over 55% in size; further: potency means the concentration at half of the fitted maximal effect). In outline: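 Fluorescence read-out from CellTiter-Fluor after 1 h at 37 C. Wells held HaCaT-derived ARE-luciferase reporter cells (1,500/well) treated 23 h with DMSO-dissolved compounds. Run in the same wells as the luciferase agonist read.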

Assay [2] in a line: Nuclear factor erythroid 2-related factor 2/antioxidant responsive element (Nrf2/ARE) small molecule agonists: luciferase reporter gene qHTS assay in human keratinocytes (AID 1919969; further: nearly all actives have a fitted effect of over 35% in size; further: potency means the concentration at half of the fitted maximal effect). (Reporter assays use an easily measured gene product as a stand-in for the process of interest.)
Assay [3] addresses KiSS-1 receptor (Homo sapiens) (UniProt Q969F8). The experiment in a line: Human kisspeptin (KISS1R) small molecule agonists, calcium flux assay in KISS1R-HEK293 cells (AID 1920064; active means well fitted curve in the direction sought with a large enough effect in the repeat runs; an effect the other way counts as inactive or inconclusive). In outline:
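Calcium flux read-out: kinetic fluorescence at Ex/Em=480/540, 1 s intervals over 3 min, after pin-tool compound addition to dye-loaded KISS1R-HEK293 cells. Fifteen concentrations, triplicates.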

A short description of assay [4]: G protein-coupled receptor (GPCR) small molecule agonists, calcium flux assay: HEK293 wild type cell line counter screen (AID 1920065). In outline: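 Agonist mode; 18 h seeding at 37 C, 1 h dye load at 37 C; compounds pinned from DMSO, ATP as positive control; kinetic fluorescence 480/540 nm, 3 min, 1 s reads; 15 concentrations, triplicate.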
(In general: Calcium assays in cells follow changes in intracellular calcium, usually with a dye or a luminescent sensor.)

Assay [5] is described as follows: p53 small molecule agonists, cell-based qHTS assay with human liver microsomes (AID 1963577).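 Further: p53 response element beta-lactamase reporter cells with liver microsomes plus NADPH.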 In outline:
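Steps: plate p53RE-bla cells, incubate 5 h at 37 C; add compound in DMSO; add microsomes (0.5 mg/mL final) and NADPH (0.5 mg/mL final); incubate 16 h at 37 C; add LiveBLAzer, 2 h RT; read fluorescence.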
On the technique in general: qHTS replaces the single test concentration by a dilution series.

Assay [6] is described as follows: p53 small molecule agonists, cell-based qHTS assay with rat liver microsomes (AID 1963578). In outline: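 Metabolic activation is supplied by rat liver microsomes with NADPH (each 0.5 mg/mL final). p53RE-bla cells incubate with compound 16 h at 37 C; reporter activity is measured by LiveBLAzer fluorescence.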
The nature of assay [7]: p53 small molecule agonists, cell-based qHTS assay with rat liver microsomes: qHTS cell viability counter screen (AID 1963580). Further: nearly all actives have a fitted effect of over 45% in size. In outline: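 Cytotoxicity counter screen: intracellular ATP read by CellTiter-Glo luminescence in the p53 reporter wells. HCT-116 p53RE-bla cells were treated for 16 h at 37 C alongside rat liver microsomes and NADPH, each 0.5 mg/mL final.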
A short description of assay [8]: p53 small molecule agonists, cell-based qHTS assay: qHTS cell viability counter screen (AID 1963581). Further: nearly all actives have a fitted effect of over 45% in size. In outline:
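Cytotoxicity read-out: ATP-based luminescence (CellTiter-Glo, 30 min RT) measured in the same wells as the p53 reporter assay, HCT-116 p53RE-bla cells, 16 h compound exposure at 37 C.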

Assay [9] deals with 5-hydroxytryptamine receptor 2A (Homo sapiens) (UniProt P28223). Description: 5-hydroxytryptamine receptor 2A (HTR2A) small molecule agonists, cell-based qHTS assay (AID 1963587). Further: nearly all actives have a fitted effect of over 30% in size. In outline:
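Kinetic calcium-flux fluorescence (2 min, 1 sec intervals) after compound addition in agonist mode. HTR2A-CHO cells were cultured 18 h, then dye-loaded 1 h at 37 C.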

For assay [10], the target named is Beta-2 adrenergic receptor (Homo sapiens) (UniProt P07550). The experiment in a line: Adrenergic beta2 receptor (ADRB2) small molecule antagonists, cell-based qHTS assay (AID 1963592). Further: series mostly up to about 92 µM; nearly all actives have a fitted effect of over 50% in size. In outline:
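Assay format: CHO-ADRB2 cells, 18-20hr seeding at 37C/5% CO2, then compound plus 1nM isoproterenol agonist mix for 0.5hr RT. Homogeneous time-resolved fluorescence cAMP detection after 1hr, expressed as 665/615 nm ratio.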

Assay [11] deals with D(2) dopamine receptor (Homo sapiens) (UniProt P14416). Description: Dopamine D2 receptor (DRD2) small molecule antagonists, cell-based qHTS assay (AID 1963595; active means well fitted inhibition curve with a large enough effect in the signal ratio in the repeat runs, with a control signal flat; the % refers to the signal ratio). In outline:
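Human DRD2 antagonist qHTS measuring cAMP by HTRF. The cells are exposed to compound for 10 min, then to NKH477 (200 nM) and quinpirole (12 nM) for 30 min at RT, with Ro20-1724 (0.1 mM) present throughout.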

Assay [12] can be described thus: p53 small molecule agonists, cell-based qHTS assay (AID 1963582; active means well fitted activation curve with a large enough effect in the signal ratio in the repeat runs, not every such curve was filed as active; the % refers to the signal ratio). In outline: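 Fluorescence intensity read-out of a beta-lactamase reporter under a p53 response element. Cells were exposed to DMSO-dissolved compounds for 16 h at 37 C, then developed with FRET substrate for 2 h at RT.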
Assay [13] deals with 5-hydroxytryptamine receptor 2A (Homo sapiens) (UniProt P28223). The experiment in a line: 5-hydroxytryptamine receptor 2A (HTR2A) small molecule antagonists, cell-based qHTS assay (AID 1963586). Further: nearly all actives have a fitted effect of over 45% in size. In outline: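 CHO cells stably expressing human HTR2A were plated for 18 h at 37 C, then loaded with calcium dye for 1 h. Compounds were preincubated 5 min at room temperature before DOI (4 nM solution) was added. Kinetic fluorescence was read for 3 min.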
5-hydroxytryptamine receptor 2A (Homo sapiens), sequence (P28223 whole entry, looked up): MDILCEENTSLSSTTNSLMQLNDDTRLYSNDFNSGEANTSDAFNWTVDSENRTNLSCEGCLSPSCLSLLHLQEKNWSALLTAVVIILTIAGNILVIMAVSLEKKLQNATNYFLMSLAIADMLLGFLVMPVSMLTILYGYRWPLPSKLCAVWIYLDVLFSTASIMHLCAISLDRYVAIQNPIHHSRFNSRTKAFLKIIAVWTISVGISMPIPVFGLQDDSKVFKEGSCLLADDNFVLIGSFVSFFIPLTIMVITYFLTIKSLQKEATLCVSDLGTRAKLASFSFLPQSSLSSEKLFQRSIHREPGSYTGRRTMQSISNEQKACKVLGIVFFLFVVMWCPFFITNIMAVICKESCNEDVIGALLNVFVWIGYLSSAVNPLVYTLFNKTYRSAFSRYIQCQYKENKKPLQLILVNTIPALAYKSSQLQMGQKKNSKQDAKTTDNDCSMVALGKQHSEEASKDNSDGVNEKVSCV

Assay [14] addresses Muscarinic acetylcholine receptor M1 (Homo sapiens) (UniProt P11229). Description: Cholinergic receptor muscarinic 1 (CHRM1) small molecule antagonists, cell-based qHTS assay (AID 1963588). Further: nearly all actives have a fitted effect of over 40% in size. In outline: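 Compounds were tested at 15 concentrations in three independent runs. Dye-loaded CHRM1-CHO cells were exposed 5 min at room temperature before stimulation by acetylcholine added at 50nM. Intracellular calcium was read kinetically on FDSS for 3 min.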

The target is the same in assay [15]. Description: Cholinergic receptor muscarinic 1 (CHRM1) small molecule agonists, cell-based qHTS assay (AID 1963589). Further: nearly all actives have a fitted effect of over 35% in size. In outline:
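Calcium flux read-out: kinetic fluorescence at 1 sec intervals after pin-tool compound addition to dye-loaded CHRM1-CHO cells (human M1). Agonist mode; 15 concentrations tested in triplicate independent runs.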

In assay [16] the target is D(2) dopamine receptor (Homo sapiens) (UniProt P14416). Description: Dopamine D2 receptor (DRD2) small molecule agonists, cell-based qHTS assay (AID 1963594). Further: nearly all actives have a fitted effect of over 35% in size. In outline: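 cAMP accumulation in DRD2-HEK293 cells measured by HTRF after 1 h detection; compounds added 10 min before NKH477 (200nM […]) forskolin-analogue stimulation, 30 min at room temperature, with Ro20-1724 present at 0.1 mM final.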
D(2) dopamine receptor (Homo sapiens), sequence (P14416 whole entry, looked up): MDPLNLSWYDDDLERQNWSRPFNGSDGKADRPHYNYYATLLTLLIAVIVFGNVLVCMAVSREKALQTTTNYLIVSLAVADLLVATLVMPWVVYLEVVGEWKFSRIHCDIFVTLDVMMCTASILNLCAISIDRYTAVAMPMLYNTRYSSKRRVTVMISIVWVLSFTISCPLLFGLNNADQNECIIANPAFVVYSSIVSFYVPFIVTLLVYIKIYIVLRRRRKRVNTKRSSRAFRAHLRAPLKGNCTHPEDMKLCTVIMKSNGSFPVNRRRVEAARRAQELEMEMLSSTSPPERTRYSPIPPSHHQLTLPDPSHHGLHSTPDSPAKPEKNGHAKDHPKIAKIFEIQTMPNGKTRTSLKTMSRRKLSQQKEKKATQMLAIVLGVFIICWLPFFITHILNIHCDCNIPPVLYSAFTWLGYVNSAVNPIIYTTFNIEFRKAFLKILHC

The nature of assay [17]: cAMP Responsive Elements (CRE) small molecule antagonists, cell-based qHTS assay (AID 1963591; active means well fitted inhibition curve with a large enough effect in the signal ratio in the repeat runs, not every such curve was filed as active; the % refers to the signal ratio). In outline:
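HEK293T CRE-bla; 18 h preincubation; compound pin-transfer; NKH477 0.25 uM final, 3 h, 37 C; LiveBLAzer FRET substrate 2 h RT.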

The nature of assay [18]: p53 small molecule agonists, cell-based qHTS assay with human liver microsomes: qHTS cell viability counter screen (AID 1963579). Further: nearly all actives have a fitted effect of over 45% in size. In outline: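 After the 460/530 nm beta-lactamase read, CellTiter-Glo was added to the same wells and luminescence measured after 30 min at room temperature, giving viability of p53RE-bla cells treated 16 h with compounds plus microsomes and NADPH.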

A short description of assay [19]: cAMP Responsive Elements (CRE) small molecule agonists, cell-based qHTS assay (AID 1963590). In outline: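 Beta-lactamase reporter readout: LiveBLAzer B/G FRET substrate, 2 h at room temperature, added after 3 h compound treatment of CRE-bla HEK 293T cells at 37 C/5% CO2.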

Muscarinic acetylcholine receptor M1 (Homo sapiens), sequence (P11229 whole entry, looked up): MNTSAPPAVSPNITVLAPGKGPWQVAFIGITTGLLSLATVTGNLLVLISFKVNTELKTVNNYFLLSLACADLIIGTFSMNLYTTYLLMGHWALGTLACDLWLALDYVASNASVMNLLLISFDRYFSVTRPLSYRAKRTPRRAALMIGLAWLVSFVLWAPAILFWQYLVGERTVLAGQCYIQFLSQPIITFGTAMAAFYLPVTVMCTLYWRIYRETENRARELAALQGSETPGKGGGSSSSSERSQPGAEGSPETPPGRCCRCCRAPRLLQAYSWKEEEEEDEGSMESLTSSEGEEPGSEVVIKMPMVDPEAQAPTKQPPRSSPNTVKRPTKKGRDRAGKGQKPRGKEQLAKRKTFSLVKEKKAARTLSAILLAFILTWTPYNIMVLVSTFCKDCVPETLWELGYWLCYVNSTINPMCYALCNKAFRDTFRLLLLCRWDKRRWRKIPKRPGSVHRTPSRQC
Beta-2 adrenergic receptor (Homo sapiens), sequence (P07550 whole entry, looked up): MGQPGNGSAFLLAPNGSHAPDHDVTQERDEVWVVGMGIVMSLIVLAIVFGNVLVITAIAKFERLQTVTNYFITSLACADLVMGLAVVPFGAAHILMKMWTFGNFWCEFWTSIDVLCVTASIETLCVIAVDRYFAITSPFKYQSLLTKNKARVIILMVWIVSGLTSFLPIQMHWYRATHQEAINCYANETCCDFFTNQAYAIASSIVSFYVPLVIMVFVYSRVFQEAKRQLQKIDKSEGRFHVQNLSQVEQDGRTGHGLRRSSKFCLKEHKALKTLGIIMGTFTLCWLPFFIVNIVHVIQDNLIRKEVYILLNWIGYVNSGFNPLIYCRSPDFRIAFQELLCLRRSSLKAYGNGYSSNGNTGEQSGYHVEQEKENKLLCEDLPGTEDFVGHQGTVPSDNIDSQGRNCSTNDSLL
KiSS-1 receptor (Homo sapiens), sequence (Q969F8 whole entry, looked up): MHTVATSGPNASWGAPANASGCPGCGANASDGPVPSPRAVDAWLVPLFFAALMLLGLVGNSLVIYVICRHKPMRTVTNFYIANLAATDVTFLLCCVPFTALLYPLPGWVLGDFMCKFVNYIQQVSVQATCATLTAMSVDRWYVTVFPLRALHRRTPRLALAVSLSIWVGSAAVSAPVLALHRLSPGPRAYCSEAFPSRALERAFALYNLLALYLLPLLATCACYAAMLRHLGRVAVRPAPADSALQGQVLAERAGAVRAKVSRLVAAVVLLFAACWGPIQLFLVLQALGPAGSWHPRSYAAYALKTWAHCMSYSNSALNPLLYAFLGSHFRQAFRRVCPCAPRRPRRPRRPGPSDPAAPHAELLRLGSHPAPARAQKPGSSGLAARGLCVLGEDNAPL

As for `CC(C)C[C@H](NC(=O)OCC1c2ccccc2-c2ccccc21)C(=O)O`, the Potency entry in assay [1], in assay [5], in assay [6], in [7], in [8] and in assay [9] was “inactive” each time. The Potency result in [10] and in assay [11] was “inactive” throughout. Also, the Potency in assay [2] is 0.611 µM (active). Besides, the outcome in assay [3] and in assay [4] was inactive.

For `CCOc1cc(OCC)c(C(=O)CCC(=O)O)cc1OCC`, the Potency entry in [1], in assay [2], in assay [5], in [6], in [7] and in assay [8] was “inactive” each time. Moreover, the Potency entry in [12], in [13], in [9], in [14], in assay [15] and in [10] was “inactive” in each case. For the same compound, the Potency entry in assay [16] and in [11] was “inactive” in each case. For the same compound, the result in assay [3] and in [4] was inactive.

With `COc1cc2c(N3CCN(C(=O)Nc4ccc(OC(C)C)cc4)CC3)ncnc2cc1OCCCN1CCCCC1`, the Potency in assay [1] is 23.7 µM (active). Besides, the Potency entry in assay [2], in [5], in assay [6], in [7], in [8] and in [12] was “inactive” in each case. Besides, the Potency entry in [13], in assay [9], in assay [14], in [15], in assay [17] and in [10] was “inactive” throughout. Besides, in [16], the Potency entry is “inactive”. For the same compound, the result in assay [3] and in [4] was inactive.

On to `CC(CO)(CO)C(=O)O`, for which the Potency result in assay [1], in assay [2], in assay [5], in assay [6], in [18] and in assay [7] was “inactive” throughout. Also, the Potency result in [8], in assay [13], in assay [9], in assay [14], in assay [15] and in [19] was “inactive” in each case. The Potency entry in [17], in [10], in assay [16] and in assay [11] was “inactive” each time. Moreover, the result in assay [3] was inactive.

In the case of `CC(C)Nc1cccnc1N1CCN(C(=O)c2cc3cc(NS(C)(=O)=O)ccc3[nH]2)CC1`, the Potency entry in assay [1], in assay [2], in assay [5], in [6], in assay [8] and in assay [12] was “inactive” in each case. Besides, the Potency entry in assay [13], in [9], in assay [14], in [15], in [19] and in assay [10] was “inactive” each time. For the same compound, in assay [11], the Potency result is “inactive”. For the same compound, the result in [3] and in assay [4] was inactive.

Consider `CS(=O)(=O)c1ccc(-c2cn3ccccc3n2)cc1`, for which the Potency result in assay [1], in assay [5], in [8], in assay [13], in [9] and in assay [14] was “inactive” in each case. The Potency result in assay [15], in assay [19], in [17], in [10], in assay [16] and in [11] was “inactive” each time. Further, in [2], the Potency is 33.5 µM (active). Moreover, the result in assay [3] and in [4] was inactive.

Turning to `COC(=O)CCCC(=O)O`, the Potency result in [1], in [2], in assay [5], in assay [6], in assay [18] and in assay [7] was “inactive” in each case. Further, the Potency result in [8], in [12], in [13], in [9], in [14] and in assay [15] was “inactive” each time. In addition, the Potency entry in [19], in [17], in assay [10], in [16] and in assay [11] was “inactive” throughout. Besides, in assay [4], the outcome was inactive.

Take `COc1ccc(C(=O)Nc2nc3ccccc3c(NCc3ccccc3)c2C#N)cc1`: the Potency entry in assay [1], in assay [2], in assay [6], in assay [7], in [8] and in assay [12] was “inactive” throughout. Further, the Potency result in [13], in [15] and in [11] was “inactive” throughout. Further, the outcome in assay [3] and in assay [4] was inactive.
